Screening data from PubChem.
Sampled rows, rich in hits. Any-hit rate of the full collection: about 19%.
TDP1 inh: blocks human tyrosyl-DNA phosphodiesterase 1 | recombinant TDP1, AlphaScreen DNA substrate cleavage | Potency, µM (highest dose often 130 µM), usual class: inhibitors | actives 0.28% (n = 350,000); also: nearly all actives have a fitted effect of over 40% in size
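Tdp1 1 nM final; 15 min RT w/ cpd; substrate 15 nM, 5 min; beads 10 ug/ml, 10 min; AlphaScreen read. Neg ctrl: no enzyme.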
RORg inh: blocks mouse ROR gamma transcriptional activity. P51450. Drosophila S2 Gal4-RORgamma UAS-luciferase reporter, 20 h. Potency, µM (titrated, usually from 53.6 µM), most hits filed as inhibitors. actives 5.4% (n = 310,000). AID 2551; also: nearly all actives have a fitted effect of over 60% in size
Target sequence (P51450 whole entry, looked up, the tested form may be a part): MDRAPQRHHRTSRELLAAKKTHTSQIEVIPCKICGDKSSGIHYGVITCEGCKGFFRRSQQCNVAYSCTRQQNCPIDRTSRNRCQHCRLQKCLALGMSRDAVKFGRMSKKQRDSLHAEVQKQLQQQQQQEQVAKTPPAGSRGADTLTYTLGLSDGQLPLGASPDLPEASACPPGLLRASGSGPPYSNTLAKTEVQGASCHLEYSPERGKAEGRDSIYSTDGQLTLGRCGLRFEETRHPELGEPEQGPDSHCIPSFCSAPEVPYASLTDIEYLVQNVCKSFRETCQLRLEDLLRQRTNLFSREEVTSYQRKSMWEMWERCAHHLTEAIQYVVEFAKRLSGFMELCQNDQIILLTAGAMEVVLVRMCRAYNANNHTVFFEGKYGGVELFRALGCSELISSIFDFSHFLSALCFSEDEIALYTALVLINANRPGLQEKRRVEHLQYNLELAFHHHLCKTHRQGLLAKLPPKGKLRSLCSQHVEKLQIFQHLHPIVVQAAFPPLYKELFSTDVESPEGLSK
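ROR gamma transcriptional activity was tracked as Gal4-UAS luciferase output in stably transfected Drosophila Schneider cells, with compound added 1 hr before 700 uM copper sulfate induction and a 20 hr ambient-temperature incubation.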
TDP1 cell CPT: DT40-hTDP1 cell growth loss with CPT; chicken DT40 Tdp1-/-;hTDP1 cells + 20 nM CPT, ATP luminescence, 48 h; actives 12% (n = 420,000); Potency, µM (top dose mostly 46.2 µM), most hits filed as inhibitors; AID 686979; also: nearly all actives have a fitted effect of over 55% in size
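Chicken DT40 Tdp1-/- cells stably complemented with human TDP1 were seeded at 400 cells/well in medium containing 20 nM camptothecin, exposed to pin-transferred compounds, and grown at 37 °C for at least 48 hr. Viability was read as ATP luminescence.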
DT40 TDP1 no CPT: qHTS for Inhibitors of human tyrosyl-DNA phosphodiesterase 1 (TDP1): qHTS in cells in absence of CPT | Potency, µM (highest dose often 46.2 µM), most hits filed as inhibitors | actives 15% (n = 420,000) | DT40 Tdp1-/- hTDP1 cells, no CPT, ATP luminescence, 48 h; also: nearly all actives have a fitted effect of over 55% in size
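Camptothecin absent (DMSO only). Human TDP1-complemented DT40 knockout cells, 400 cells/well, 37 °C for minimum 48 hr; ATP measured via CellTiter-Glo, 30 min dark incubation, luminescence.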
VP16 counter: Gal4-VP16 reporter inhibition counter-screen. Drosophila S2 Gal4-VP16 UAS-luciferase, luminescence, 20 h. Potency, µM (doses to about 53.6 µM), actives largely listed as inhibitors. actives 3.5% (n = 310,000). AID 2546;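 also: Gal4-VP16 expression switched on by copper sulfate through the metallothionein promoter; nearly all actives have a fitted effect of over 50% in size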
Of the large screens only hits and unclear results are named; the others gave an inactive call. Calls follow the shape of the dose curve; as a rule, active = well fitted curve in the direction sought with a large enough effect; inconclusive = small, poorly fitted or top-dose-only effect, or another doubt; inactive = no such curve, though single readings can be large; an effect the other way counts as inactive or inconclusive.

CCc1ccc2oc(-c3cc(NC(=O)c4cccnc4)cc(C)c3O)nc2c1	none (no result: RORg inh, TDP1 cell CPT, DT40 TDP1 no CPT, VP16 counter)
O=C1c2oc3ccccc3c(=O)c2C(c2ccccc2)N1Cc1ccc2c(c1)OCO2 (stereo not given)	none (no result: RORg inh, VP16 counter)
CC(=O)N1c2ccccc2C2(O)N=C(C)SC12 (stereo not given)	RORg inh 7.9µM, TDP1 cell CPT 16µM, DT40 TDP1 no CPT inconclusive, VP16 counter 4.5µM
Cc1nc(C)c(-c2ccc(SCC(=O)Nc3ccc(F)cc3F)nn2)s1	TDP1 cell CPT inconclusive, DT40 TDP1 no CPT inconclusive
COc1cc2cc(Oc3ccc4ccc(=O)oc4c3)c(=O)oc2cc1O	none
O=C(CSc1n[nH]c(-c2cccs2)n1)NCCc1ccccc1	TDP1 cell CPT inconclusive, DT40 TDP1 no CPT inconclusive (no result: RORg inh, VP16 counter)
Cc1ccc(CNC(=O)Cn2c(-c3cccs3)cc3cc(Cl)ccc32)cc1	TDP1 cell CPT inconclusive, DT40 TDP1 no CPT 23µM (no result: RORg inh, VP16 counter)
COc1cccc(C2=NOC(C(=O)Nc3cc(C)on3)C2)c1OC (stereo not given)	none
CN(C)c1ccc(P(=O)(OC2CCCCC2)C(O)c2ccncc2)cc1 (stereo not given)	none
O=C(NCc1ccco1)c1csc2c1CCCC2	RORg inh inconclusive, DT40 TDP1 no CPT inconclusive, VP16 counter inconclusive
COc1cc(N=c2ssnc2Cl)cc(OC)c1	RORg inh 4µM, TDP1 cell CPT 10µM, DT40 TDP1 no CPT 13µM, VP16 counter 7.1µM
Cc1ccc(C)c2c1cc(C)c1nnc(SCC(=O)N3CCCc4ccccc43)n12	TDP1 cell CPT inconclusive, DT40 TDP1 no CPT 14.6µM
COc1ccc(CC(=O)NNc2ncnc3c2cnn3-c2ccc(C)cc2)cc1OC	RORg inh 6.3µM, VP16 counter inconclusive
CCC1CCCCN1C(=O)C1CC(c2cc(Cl)c(OC)cc2OC)=NO1 (stereo not given)	TDP1 cell CPT inconclusive
COc1ccc(NC(=O)C(Cc2ccccc2)n2cccc2)cc1OC (stereo not given)	TDP1 cell CPT 8.2µM, DT40 TDP1 no CPT 21µM
CCCOc1ccc(C(=O)NC(=S)Nc2nc3ccccc3s2)cc1	RORg inh 0.794µM, VP16 counter inconclusive
CCCCCC(=O)Oc1cccc(N2C(=O)C3CCCCC3C2=O)c1 (stereo not given)	none
O=[N+]([O-])c1cccnc1Nc1ccc(Cl)cc1	none (no result: TDP1 inh, RORg inh, VP16 counter)
Cc1cccc(NC(=O)c2c(C)cc(C)nc2SCC(=O)c2ccccc2)c1	TDP1 cell CPT inconclusive, DT40 TDP1 no CPT 16.4µM (no result: RORg inh, VP16 counter)
COc1ccccc1NC(=O)CSc1oc(-c2cccs2)nc1S(=O)(=O)c1ccc(C)cc1	TDP1 cell CPT inconclusive, DT40 TDP1 no CPT inconclusive (no result: RORg inh, VP16 counter)
CCc1ccccc1N(C)C(=O)C1CCCN(c2ncnc3c2nc2n3CCCCC2)C1 (stereo not given)	TDP1 cell CPT 18.4µM, DT40 TDP1 no CPT 4.11µM (no result: RORg inh, VP16 counter)
Cn1c(NC(=O)C(C)(C)Oc2ccc(Cl)cc2)cc(=O)n(C)c1=O	TDP1 cell CPT 16µM, DT40 TDP1 no CPT inconclusive
CC(=O)C1=C(O)C(=O)N(c2ccc(O)cc2)C1c1ccccc1[N+](=O)[O-] (stereo not given)	none (no result: TDP1 inh)
CCCC(=O)O[C@]1(C(=O)CCl)[C@@H](C)C[C@H]2[C@@H]3CCC4=CC(=O)C=C[C@]4(C)[C@@]3(F)C(=O)C[C@@]21C	RORg inh 10µM, TDP1 cell CPT inconclusive, DT40 TDP1 no CPT inconclusive
CCn1c(=O)n(-c2ccc3c(c2)OCO3)c2nc(-c3cccc(OC)c3OC)nc(C(N)=O)c21	none (no result: RORg inh, VP16 counter)
Cn1c2ccccc2c(=O)c2ccc(NCc3ccc4c(c3)OCO4)cc21	TDP1 cell CPT 23µM, DT40 TDP1 no CPT 15µM (no result: TDP1 inh, RORg inh, VP16 counter)
CCCc1nc2ccccc2n1C(C(=O)NC(C)(C)C)C1CC1 (stereo not given)	DT40 TDP1 no CPT inconclusive (no result: TDP1 inh, RORg inh, VP16 counter)
O=C(c1ccco1)N1CCCC(c2nc(-c3ccc(S(=O)(=O)NCc4ccccc4)cc3)no2)C1 (stereo not given)	TDP1 cell CPT 13µM, DT40 TDP1 no CPT 18µM, VP16 counter inconclusive
CCC(=O)O[C@]1(C(=O)CCl)[C@@H](C)C[C@H]2[C@@H]3CCC4=CC(=O)C=C[C@]4(C)[C@@]3(F)[C@@H](O)C[C@@]21C	RORg inh 11µM, TDP1 cell CPT inconclusive, DT40 TDP1 no CPT inconclusive, VP16 counter inconclusive
Cc1[nH]n(-c2cccc3ccccc23)c(=O)c1/C=N/NC(=O)c1cccc([N+](=O)[O-])c1	RORg inh 2.82µM, TDP1 cell CPT 2.06µM, DT40 TDP1 no CPT 1.3µM, VP16 counter 3.55µM
O=c1c2ccccc2cnn1CCOc1ccccc1	RORg inh 4.5µM, DT40 TDP1 no CPT inconclusive, VP16 counter 4µM
COc1cc(/C(C)=N\NC(N)=S)cc(OC)c1OC	RORg inh 5.6µM, VP16 counter inconclusive
COc1ccccc1NS(=O)(=O)c1cc(NC(=O)C(C)(C)C)ccc1N1CCOCC1	TDP1 cell CPT inconclusive (no result: TDP1 inh, RORg inh, VP16 counter)
CCCCN(C)C(=O)c1cc2cc3cc(OC)ccc3nc2o1	TDP1 cell CPT inconclusive, DT40 TDP1 no CPT inconclusive
COc1ccc2oc(=O)c(C(=O)Nc3cccc(C(=O)O)c3)cc2c1	none (no result: TDP1 inh, RORg inh, VP16 counter)
COc1ccc(C)cc1NS(=O)(=O)c1ccc(NC(=O)CN(c2cc([N+](=O)[O-])ccc2C)S(C)(=O)=O)cc1	TDP1 cell CPT 9.2µM, DT40 TDP1 no CPT 15µM
CC1Cc2ccccc2N1C(=O)CSc1nnc(-c2ccccc2)c(-c2ccccc2)n1 (stereo not given)	TDP1 cell CPT 21µM, DT40 TDP1 no CPT inconclusive
CN(/N=C/c1cc(Cl)cc(Cl)c1O)C(=S)NC(C)(C)C	RORg inh inconclusive, TDP1 cell CPT inconclusive, DT40 TDP1 no CPT 16.4µM, VP16 counter 15.8µM
Cc1ccc(-c2nnn(CC(=O)N(Cc3ccco3)C(C(=O)NC(C)(C)C)c3ccc(C)o3)n2)o1 (stereo not given)	TDP1 cell CPT 16µM, DT40 TDP1 no CPT 21µM
COc1ccccc1CNc1cc(-c2ccccc2C)ncn1	TDP1 cell CPT 4.1µM, DT40 TDP1 no CPT 4.1µM (no result: TDP1 inh)
CN1/C(=C\C(=S)NC(=O)c2ccc([N+](=O)[O-])cc2)C(C)(C)c2ccccc21	RORg inh 3.5µM, TDP1 cell CPT 16µM, DT40 TDP1 no CPT 23µM, VP16 counter 4µM
